# According to PubChem BioAssay AID1159580 (chemical genetic matrix, 2015):
# The campaign covered roughly 5,500 compounds. About 2,000 (36%) were called active. Inconclusive results (about 18%) are left out. The list shows a part of the results. Values without a mark were called inactive. Rule as the data show it: active = normalized growth mostly below about 0.91 (no sharp cut-off); inconclusive = no clear call, values can overlap the other calls; inactive = mostly above about 0.92.
# Test: chemical genetic growth profiling, strain panel (AID 1159580);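 also: tested at 20 µM; growth read once vehicle control cultures reached saturation at 30 °C; 1 = growth at the plate median or of vehicle wells; lower values mean less growth of the strain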
# Conditions: S. cerevisiae deletion strains, growth OD
structure (smiles),measurement,setting,value
CC(C)Sc1c(Cl)cccc1NC(=O)Nc1ccccc1,normalized growth,"locus YAR019C, strain CDC15, hits give low values",0.971
same,normalized growth,"locus YBL105C, strain PKC1, hits give low values",0.97
same,normalized growth,"locus YBR135W, strain CKS1, hits give low values",0.96
same,normalized growth,"locus YBR136W, strain MEC1, hits give low values",0.959
same,normalized growth,"locus YBR160W, strain CDC28, hits give low values",0.962
same,normalized growth,"locus YDL017W, strain CDC7, hits give low values",0.968
same,normalized growth,"locus YDL028C, strain MPS1, hits give low values",0.962
same,normalized growth,"locus YDL101C, strain DUN1, hits give low values",0.976
same,normalized growth,"locus YDL108W, strain KIN28, hits give low values",0.966
same,normalized growth,"locus YDL132W, strain cdc53, hits give low values",0.974
same,normalized growth,"locus YDL214C, strain PRR2, hits give low values",0.871
same,normalized growth,"locus YDR052C, strain DBF4, hits give low values",0.973
same,normalized growth,"locus YDR054C, strain cdc34, hits give low values",0.959
same,normalized growth,"locus YDR226W, strain ADK1, hits give low values",0.976
same,normalized growth,"locus YDR477W, strain SNF1, hits give low values",0.867
same,normalized growth,"locus YER123W, strain YCK3, hits give low values",0.813
same,normalized growth,"locus YER133W, strain GLC7, hits give low values",0.899
same,normalized growth,"locus YFL009W, strain cdc4, hits give low values",0.97
same,normalized growth,"locus YFL029C, strain CAK1, hits give low values",0.964
same,normalized growth,"locus YFR003C, strain YPI1, hits give low values",0.957
same,normalized growth,"locus YFR019W, strain FAB1, hits give low values",0.872
same,normalized growth,"locus YFR028C, strain CDC14, hits give low values",0.963
same,normalized growth,"locus YGR040W, strain KSS1, hits give low values",0.843
same,normalized growth,"locus YGR052W, strain FMP48, hits give low values",0.937
same,normalized growth,"locus YGR092W, strain DBF2, hits give low values",0.836
same,normalized growth,"locus YHR030C, strain SLT2, hits give low values",0.666 (active)
same,normalized growth,"locus YHR079C, strain IRE1, hits give low values",0.898
same,normalized growth,"locus YHR082C, strain KSP1, hits give low values",0.858
same,normalized growth,"locus YHR205W, strain SCH9, hits give low values",0.788
same,normalized growth,"locus YIL147C, strain SLN1, hits give low values",0.964
same,normalized growth,"locus YJL095W, strain BCK1, hits give low values",0.803
same,normalized growth,"locus YJL128C, strain PBS2, hits give low values",0.966
same,normalized growth,"locus YJL157C, strain FAR1, hits give low values",0.895
same,normalized growth,"locus YJR016C, strain ILV3, hits give low values",0.97
same,normalized growth,"locus YJR066W, strain TOR1 (second series), hits give low values",0.915
same,normalized growth,"locus YJR066W, strain TOR1, hits give low values",0.835
same,normalized growth,"locus YKL048C, strain ELM1, hits give low values",0.874
same,normalized growth,"locus YKL067W, strain YNK1, hits give low values",0.892
same,normalized growth,"locus YKL101W, strain HSL1, hits give low values",0.891
same,normalized growth,"locus YKL193C, strain SDS22, hits give low values",0.963
same,normalized growth,"locus YKL203C, strain TOR2, hits give low values",0.891
same,normalized growth,"locus YLR113W, strain HOG1, hits give low values",0.765 (active)
same,normalized growth,"locus YLR133W, strain CKI1, hits give low values",0.857
same,normalized growth,"locus YLR403W, strain SFP1, hits give low values",0.863
same,normalized growth,"locus YML070W, strain DAK1, hits give low values",0.869
same,normalized growth,"locus YMR001C, strain CDC5, hits give low values",0.967
same,normalized growth,"locus YMR205C, strain PFK2 (second series), hits give low values",0.863
same,normalized growth,"locus YMR277W, strain FCP1, hits give low values",0.962
same,normalized growth,"locus YNL006W, strain LST8, hits give low values",0.975
same,normalized growth,"locus YNL020C, strain ARK1, hits give low values",0.861
same,normalized growth,"locus YNL161W, strain CBK1, hits give low values",0.975
same,normalized growth,"locus YNL183C, strain NPR1, hits give low values",0.827
same,normalized growth,"locus YNL207W, strain RIO2, hits give low values",0.965
same,normalized growth,"locus YNL222W, strain SSU72, hits give low values",0.964
same,normalized growth,"locus YNL307C, strain MCK1 (second series), hits give low values",0.771
same,normalized growth,"locus YOL078W, strain AVO1, hits give low values",0.964
same,normalized growth,"locus YOL136C, strain PFK27, hits give low values",0.86
same,normalized growth,"locus YOR061W, strain CKA2, hits give low values",0.895
same,normalized growth,"locus YOR119C, strain RIO1, hits give low values",0.935
same,normalized growth,"locus YOR231W, strain MKK1, hits give low values",0.883
same,normalized growth,"locus YOR329C, strain SCD5, hits give low values",0.966
same,normalized growth,"locus YPL031C, strain PHO85, hits give low values",0.853
same,normalized growth,"locus YPL153C, strain RAD53, hits give low values",0.867
same,normalized growth,"locus YPL204W, strain HRR25, hits give low values",0.839
same,normalized growth,"locus YPL209C, strain IPL1, hits give low values",0.973
same,normalized growth,"locus YPL256C, strain CLN2, hits give low values",0.803 (active)
same,normalized growth,"locus YPR025C, strain CCL1, hits give low values",0.961
same,normalized growth,"locus YPR106W, strain ISR1, hits give low values",0.964
same,normalized growth,"locus YPR111W, strain DBF20, hits give low values",0.951
same,normalized growth,"strain NNK1, hits give low values",0.942
same,normalized growth,"strain TSCII, hits give low values",0.963
